Measured values taken from PubChem BioAssay (EPA / NIEHS).
Calls of active or inactive are those of the source. The calls were made as follows: active = hit-call score of the fitted dose curve at least 0.9, where 1 is the maximum; inactive = score below 0.9.

Assay: APR_HepG2_StressKinase_24hr: Apredica 24-hour HepG2 Assay for Stress Kinase (AID 2282922)
Conditions: HepG2 stress kinase (phospho-c-Jun) imaging, actives raise or lower the signal
Description: APR_HepG2_24hr is a cell-based, multiplexed-readout assay that uses HepG2, a human liver cell line, with measurements taken at 24 hours after chemical dosing in a 384-well plate.APR_HepG2_StressKinase_24hr is one of 10 assay component(s) measured or calculated from the APR_HepG2_24hr assay. It is designed to make measurements of enzyme activity, a form of enzyme reporter, as detected with fluorescence intensity signals by HCS Fluorescent Imaging technology.Data from the assay component APR_HepG2_StressKinase_24hr was analyzed into 1 assay endpoint. This assay endpoint, APR_HepG2_StressKinase_24hr, was analyzed with bidirectional fitting relative to DMSO as the negative control and baseline of activity. Using a type of enzyme reporter, measures of protein for gain or loss-of-signal activity can be used to understand the signaling at the pathway-level as they relate to the gene . Furthermore, this assay endpoint can be referred to as a primary readout, because this assay has produced multiple assay endpoints where this one serves a signaling function. To generalize the intended target to other relatable targets, this assay endpoint is annotated to the cell cycle intended target family, where the subfamily is stress response.
Cells were treated with dimethyl sulfoxide (DMSO) as a solvent control at a final concentration of 0.5% v/v or with compounds in DMSO with a resulting final DMSO concentration of 0.5% v/v. Compound treatment was done at concentrations of 0.39, 0.78, 1.56, 3.12, 6.24, 12.5, 25, 50, 100, and 200 uM in duplicate on each plate. Cells were treated with compounds for 1, 24, or 72 hr. Carbonyl […] m-chloro-phenylhydrazone (CCCP) and taxol were used as positive controls for mitochondrial function and cytoskeletal stability, respectively; DMSO served as the negative control for this experiment. Cells were fixed by the direct addition of 50 uL formaldehyde in Hank's Balanced Salt Solution (HBSS) to a final concentration of 3.7%. After incubation in the fixation medium for 30 min at room temperature (293-298 K), cells were rinsed twice with HBSS and treated with cell permeabilization buffer (16 uL of 0.5% Triton X-100) for 10 min at room temperature (293-298 K) before labeling. For mitochondrial membrane potential and mitochondrial measurements, pre-fixed cells were incubated with 50 uL of MitoTracker Red CMXRos (Invitrogen) at a concentration of 250 nM for 30 min before fixation. In the remaining cases, post-fixed cells were labeled by incubation with a multiplexed mixture of primary antibodies in HBSS for 60 min at room temperature (293-298 K) to detect immunoreactivity of c-Jun (1:500), phospho-histone H3 (1:100), phospho-histone H2A.x (1:200), p53 (1:400), alpha-tubulin (1:200) and Hoechst 33342 (2 ug/mL). Cells were labeled for multiplexed imaging on two separate plates: a) Hoechst 33342, MitoTracker Red, phospho-histone H3, and alpha-tubulin, and b) Hoechst 33342, phospho-histone H2A.x, and c-Jun. A final rinse with HBSS (50 uL) was performed before analysis. The primary and secondary antibodies for the proteins were phospho-histone H3 (rabbit anti-phospho-histone H3 and FITC-donkey anti-rabbit IgG), phospho-histone H2A.x (mouse anti-phospho-histone H2A.x and FITC-donkey anti-mouse IgG), c-Jun (rabbit anti-phospho-c-Jun and Cy3-donkey anti-rabbit IgG), p53 (sheep anti-p53 and Cy5-donkey anti-sheep IgG), alpha-tubulin (mouse anti-alpha-tubulin and Cy5-donkey anti-mouse IgG). These antibodies are available as the CellCiphr HepG2 assay kit (Millipore).Digital images of each well were captured using a Cellomics ArrayScan VTI (Thermo Scientific Cellomics) (0.8 NA objective, 0.63x optical coupler, and XF-93 filter set) at 20x magnification. The images were acquired using the autofocus feature of the ArrayScan instrument, which entails the following steps. First, the camera focuses on channel 1 (Hoechst 33342), where nuclei are identified. Second, a Z offset of 1 um is used for capturing mitochondria (MitoTracker Red). […]

AC50, active:
CC(C)c1cccc(C(C)C)c1N1C(=O)c2ccc(O)cc2C1=O 8.52 µM, CCC(C)(C)C(=O)O[C@H]1C[C@@H](C)C=C2C=C[C@H](C)[C@H](CC[C@@H]3C[C@@H](O)CC(=O)O3)[C@H]21 115 µM, Clc1nc(Cl)c(Cl)c(Cl)c1Cl 53.2 µM

outcome, inactive:
CC(=O)OCCC(C)C, CCCCCCCCCCCCc1ccccc1, Cc1c(-c2cccnc2)c2ccccc2n1CCCCC(=O)O, Cc1ccc(C)c(O)c1, Cc1ccc(S(=O)(=O)O)cc1C, On1ccccc1=S, CC(C)CCCCCCOC(=O)c1ccc(C(=O)OCCCCCCC(C)C)c(C(=O)OCCCCCCC(C)C)c1, C1=CCCC=CCCC=CCC1, CC(C)=CCC/C(C)=C/CO, C1N2CN3CN1CN(C2)C3, CC(C)CC(C)(O)C#CC(C)(O)CC(C)C (stereo not given), C=CCCCCCCCCC(=O)O, COC(=O)c1c(Cl)c(Cl)c(C(=O)OC)c(Cl)c1Cl, Nc1ccc(Nc2ccccc2)cc1, Nc1cccc(N)c1, CCn1nc(Cc2ccccc2)cc1C1CCN(C[C@H]2C[C@H](N(C)[C@@H](C(=O)O)C(C)C)C[C@@H]2c2cccc(F)c2)CC1, CC[C@H]1CC[C@H](NCc2cc3c(cc2OC)[C@H]2C[C@H]2C(=O)N3C)[C@H](c2ccccc2)N1, CC1(C)C(=O)N(Br)C(=O)N1Br, NC(=O)NO, CCOC(=O)CC(CC(=O)OCC)(OC(C)=O)C(=O)OCC, CCOCCO, Cn1cnc([N+](=O)[O-])c1Sc1ncnc2nc[nH]c12, Cn1c(=O)c2c(ncn2C)n(C)c1=O, CC[C@H]1OC(=O)[C@H](C)[C@@H](O[C@H]2C[C@@](C)(OC)[C@@H](O)[C@H](C)O2)[C@H](C)[C@@H](O[C@@H]2O[C@H](C)C[C@H](N(C)C)[C@H]2O)[C@](C)(O)C[C@@H](C)C(=O)[C@H](C)[C@@H](O)[C@]1(C)O, COC(=O)CC(=O)OC, Cc1ccc(O)cc1, CC(C)=CCCC(C)CCO (stereo not given), O=P(OC(CCl)CCl)(OC(CCl)CCl)OC(CCl)CCl, CN(C)c1ccc(N=NS(=O)(=O)O)cc1, COCCOCCOCCOC, CC1=CC(=O)CC(C)(C)C1, CCCN(C1CCN(C(=O)C2CCNCC2)CC1)[C@@H]1CCc2ccc(OC)cc2C1, O=C1CCC(N2C(=O)c3ccccc3C2=O)C(=O)N1 (stereo not given), O=C(O)CC(O)C(=O)O (stereo not given), CCCCCCCCCCCCCCCO, CC(=O)c1ccc2c(c1)[C@H](NC(=O)c1ccc(F)cc1)[C@@H](O)C(C)(C)O2, CCCC(=O)OCC
